Experimental data: PubChem BioAssay (NCI)
The panel holds about 83,000 compounds, 20% with a hit somewhere; the sample as a whole holds those more often.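 Plates (96-well) were seeded with cells, treated with compound at one concentration, and incubated for 48 hours before percent growth was determined.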 Activity calls are given as the source filed them. Rule for the calls: active = growth percent below 10; inactive = the rest.

These compounds were tested on UACC-257 melanoma (assay: NCI-60 one-dose screen, 48 h (100 = growth as untreated, 0 = no growth, -100 = all killed)). Conditions: 10 µM unless noted.
In the case of `CCCCCCCCCCCCCCCCOCCCOP(=O)(O)C1CCCN(O)C1=O` (stereo not given), the growth is reported as 18.2% (inactive).
`CCOC(=O)C#Cc1c(C(=O)OCC)nnn1Cc1ccc([N+](=O)[O-])cc1` was tested, and the growth was 42% (inactive).
With `CCN1C(=S)N(c2ccccc2)C2NC(=S)N(/N=C/C=C/c3ccccc3OC)C21` (stereo not given) the growth was 43.2% (inactive).
For `CCOc1nc(-c2ccccc2)cc2c(O)c(C(=O)N/N=C/c3ccccc3)[nH]c(=O)c12`, the growth was 101% (inactive).
`CCNCCNc1cc(-c2ccc(C(F)(F)F)cc2)c(C#N)c2nc3ccccc3n12` was tested, and the growth was -80.2% (active).
`NC(N)=NCCCCCNc1noc(Cc2c[nH]c3cc(Br)ccc23)n1` was tested, and the growth was 65.7% (inactive).
For `Cc1c(O)cc(-c2cnc(Nc3ccccc3)s2)c(O)c1C`, the growth was 106% (inactive).
For `CCCCCCCCCc1ccc(OCCOCCOCCOCCOCCOCCOCCOCCOCCO)cc1`, the growth was -25.2% (active).
`CCOC(=O)C1=C(N)Oc2c(sc3c(F)cccc23)C1c1ccc(O)cc1` (stereo not given) was tested, and the growth was 49.8% (inactive).
In the case of `CCOC(=O)c1cc(C)n(-c2ccc(C(=O)O)cc2)c1C`, the growth is reported as 96.5% (inactive).
With `O=c1[nH]c(-c2ccccc2)nc2sc3cc(O)ccc3c12` the growth was 109% (inactive).
For `CCc1ccccc1-n1c(-c2ccc(OC)cc2)cc(-c2ccc(OC)cc2)c(C#N)c1=O`, the growth was 111% (inactive).
For `COC(=O)C1Cc2ccccc2CN1C(=O)c1ccc2c(c1)Cc1ccccc1-2` (stereo not given), the growth was 29% [50 µM] (inactive).
In the case of `COc1cccc(/C=C2\COc3ccc(O)c(O)c3C2=O)c1`, the growth is reported as 28.1% (inactive).
`CCCCn1c(=O)[nH]c(N)c([C@@H]2c3c([nH]c(=O)n(CCCC)c3=O)Oc3ccc4ccccc4c32)c1=O` was tested, and the growth was 93% (inactive).
